Screening data (PubChem)
NFkB transloc inh: inhibitors of IL-1B driven NFkB p65 nuclear import, primary screen, imaging, HUVEC, IL-1B stimulus, high-content imaging | HUVEC IL-1B NFkB p65 nuclear translocation imaging | inhibition, % at 2 µM | 94,000 compounds, 0.43% hits;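 active = inhibition above about 30% together with a positive call from visual inspection of the well image, limit read from the data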;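 also: nuclear over cytoplasmic p65 intensity ratio measured by imaging; 0% = IL-1B stimulated DMSO wells and 100% = unstimulated DMSO wells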
HUVEC tox IL1B: cytotoxicity in IL-1B stimulated HUVEC, primary screen, cytotoxicity control for IL-1B NFkB translocation project, imaging, Hoechst nuclear count, IL-1B stimulus; AID 845, 2007; cell count reduction, % at 2 µM; 94,000 compounds, 0.41% hits; HUVEC cell count loss;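 active = cell count reduction more than 3 SD above the screen-wide mean, cut at about 70% in these data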;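 also: normalized per plate to untreated control cells as the no-loss baseline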
HUVEC tox TNFa: cytotoxicity in TNFa-stimulated HUVEC, primary screen, cytotoxicity control for VCAM1 expression modulator project, imaging, Hoechst nuclei count; AID 848, 2007; cell count reduction, % at 2 µM; HUVEC TNFalpha-stimulated, Hoechst cell count; 93,000 compounds, 0.17% hits;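 active = cell count reduction exceeding the screen mean by over 5 SD, scaled to untreated wells per plate, cut at about 78% in these data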;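 also: cells counted after 24 h of TNF alpha exposure following the 1 h pretreatment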
NFkB transloc pot: enhancers of NFkB p65 translocation in HUVEC – imaging, IL-1B stimulus, high-content imaging, primary screen | HUVEC IL-1B NFkB p65 nuclear translocation imaging | activation, % at 2 µM | 94,000 compounds, 0.3% hits | AID 819, 2007;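 active = activation above 40%, about the mean plus 3 SD, also judged a hit on visual image review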;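 also: percent activation is computed from the nuclear over cytoplasmic p65 intensity ratio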
VCAM1 TNFa inh: inhibitors of TNFa-induced VCAM1 expression, primary screen, imaging, HUVEC, TNFa stimulus, immunofluorescence; inhibition, % at 2 µM; 95,000 compounds, 0.48% hits; HUVEC TNFa-induced VCAM-1 immunofluorescence, high-content imaging; AID 802, 2007;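 active = inhibition above the batch mean plus 3 SD, with images confirmed as a hit by eye, cut at about 37% in these data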;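 also: 0% = TNF-stimulated DMSO wells and 100% = unstimulated control wells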
E-sel TNF inh: E-selectin induction blockers in HUVEC – imaging, immunofluorescence, high content, primary screen. HUVEC TNFa-induced E-selectin immunofluorescence. inhibition, % at 2 µM. 120,000 compounds, 0.71% hits. AID 1246, 2008;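 active = inhibition above the batch mean plus 3 SD, and confirmed as a hit on visual image review, cut at about 43% in these data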;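 also: 0% = TNF-stimulated DMSO wells and 100% = unstimulated control wells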
Starred values were filed as active, the others as inactive. Sampled rows, rich in hits. Any-hit rate of the full collection: about 1.8%.

COCCNC(=O)c1cc2nc(-c3ccc(F)cc3)cc(C(F)(F)F)n2n1 was read as E-sel TNF inh -1.6.
`COC(=O)CSc1cc(C)nc2ccc(OC)cc12` gave NFkB transloc inh 8.4, HUVEC tox IL1B 10.1, HUVEC tox TNFa 5.1, NFkB transloc pot -8.4, VCAM1 TNFa inh 0.1 and E-sel TNF inh 6.2.
Screening O=C(c1ccc([N+](=O)[O-])cc1)N(Cc1ccc(Br)cc1)N1C(=O)CCCC1=O returned NFkB transloc inh 9.1, HUVEC tox IL1B 14.2, HUVEC tox TNFa -20.3, NFkB transloc pot -9.1, VCAM1 TNFa inh 29.5 and E-sel TNF inh 97.6*.
CCOc1ccc(NC(=O)/C=C/c2ccc(OC)cc2)c([N+](=O)[O-])c1 was read as E-sel TNF inh 60.9*.
`CSc1nc(-c2ccccc2)nn1C(=O)c1ccc(Cl)cc1` gave NFkB transloc inh -2.5, HUVEC tox IL1B -14.6, HUVEC tox TNFa -5.7, NFkB transloc pot 2.5, VCAM1 TNFa inh 13.7 and E-sel TNF inh -8.6.
`Cc1ccc(C(C)C)c(OCCNS(C)(=O)=O)c1` gave NFkB transloc inh 10.2, HUVEC tox IL1B 84.2*, HUVEC tox TNFa -2.8, NFkB transloc pot -10.2, VCAM1 TNFa inh 5.2 and E-sel TNF inh -5.1.
Screening COc1cc(NC(=O)Cc2c(C(=O)O)n(C)c3ccccc23)cc(OC)c1OC returned E-sel TNF inh 4.9.
`COc1ccc(C)cc1S(=O)(=O)Nc1cccc(SC)c1` gave NFkB transloc inh -22.8, HUVEC tox IL1B -36.8, HUVEC tox TNFa 6.4, NFkB transloc pot 22.8, VCAM1 TNFa inh 51.2* and E-sel TNF inh 17.1.
Screening COc1cc(-c2nnc(SCC(=O)c3ccc(C)cc3)o2)cc(OC)c1OC returned NFkB transloc inh 41.8*, HUVEC tox IL1B 24.9, HUVEC tox TNFa -8.3, NFkB transloc pot -41.8, VCAM1 TNFa inh -8.4 and E-sel TNF inh 9.6.
For Cn1c(=O)c2cc(S(=O)(=O)NC(C(=O)N3CCCCCC3)c3ccccc3)ccc2n(C)c1=O (centres undefined) the results were NFkB transloc inh 5.6, HUVEC tox IL1B -13.0, HUVEC tox TNFa -15.9, NFkB transloc pot -5.6 and VCAM1 TNFa inh 3.2.
Cn1c(=O)c2c(nc(NCc3ccc4c(c3)OCO4)n2Cc2ccc(F)cc2)n(C)c1=O was read as NFkB transloc inh 44.3*, HUVEC tox IL1B -29.2, HUVEC tox TNFa -3.4, NFkB transloc pot -44.3, VCAM1 TNFa inh 37.5 and E-sel TNF inh 16.9.
Cc1ccc2nc(-c3ccc(NC(=O)CCN4C(=O)c5ccccc5C4=O)cc3)sc2c1 was read as E-sel TNF inh 65.0*.
`COc1ccccc1CO/N=C/NC(=O)c1c(OC)ccnc1Oc1ccc(F)cc1` gave NFkB transloc inh 1.1, HUVEC tox IL1B -24.7, HUVEC tox TNFa -30.1, NFkB transloc pot -1.1, VCAM1 TNFa inh 8.3 and E-sel TNF inh -0.3.
`COc1ccc(N2C(=O)C3CCCN3C2c2ccccc2F)cc1` (centres undefined) gave NFkB transloc inh -51.0, HUVEC tox IL1B -0.3, HUVEC tox TNFa -23.1, NFkB transloc pot 51.0*, VCAM1 TNFa inh 9.6 and E-sel TNF inh -1.1.
`CSc1nc(N(C)NC(=O)c2ccccc2)c2ccccc2n1` gave NFkB transloc inh 13.8, HUVEC tox IL1B 5.8, HUVEC tox TNFa 28.7, NFkB transloc pot -13.8, VCAM1 TNFa inh 12.0 and E-sel TNF inh -46.0.
`O=C(CN1CCCCCC1)N1c2ccccc2C=Cc2ccccc21` gave NFkB transloc inh 31.4*, HUVEC tox IL1B 2.9, HUVEC tox TNFa -14.4, NFkB transloc pot -31.4, VCAM1 TNFa inh -16.3 and E-sel TNF inh -5.9.
Screening COc1ccc(F)cc1S(=O)(=O)Nc1ccc(C)cc1 returned NFkB transloc inh -22.1, HUVEC tox IL1B -23.0, HUVEC tox TNFa 2.2, NFkB transloc pot 22.1, VCAM1 TNFa inh 7.8 and E-sel TNF inh -5.3.
O=C(COc1ccc(-c2nnco2)cc1)NCc1ccccc1Cl was read as E-sel TNF inh 77.0*.
For CCCCn1c(=O)nc2n(-c3ccccc3)c3ccccc3cc-2c1=O the results were NFkB transloc inh -91.8, HUVEC tox IL1B -51.6, HUVEC tox TNFa 8.6, NFkB transloc pot 91.8*, VCAM1 TNFa inh -13.2 and E-sel TNF inh -78.2.
O=C(Nc1cc(=O)[nH]c2ncnn12)c1ccc(Cl)cc1Cl was read as NFkB transloc inh 4.0, HUVEC tox IL1B 4.2, HUVEC tox TNFa -8.6, NFkB transloc pot -4.0, VCAM1 TNFa inh 12.5 and E-sel TNF inh 61.8*.
Screening COc1ccc(NC(=O)c2ccc(CNc3c(NC4CCCCC4)c(=O)c3=O)cc2)cc1OC returned NFkB transloc inh -9.6, HUVEC tox IL1B -2.0, HUVEC tox TNFa -14.9, NFkB transloc pot 9.6, VCAM1 TNFa inh -4.6 and E-sel TNF inh 72.5*.
Screening O=C(NCc1ccco1)N1c2ccccc2Sc2ccccc21 returned NFkB transloc inh 2.6, HUVEC tox IL1B -16.7, HUVEC tox TNFa -16.4, NFkB transloc pot -2.6, VCAM1 TNFa inh -1.4 and E-sel TNF inh 13.2.
Screening CCNCC(O)COCC(O)CNCC (centres undefined) returned NFkB transloc inh -26.1, HUVEC tox IL1B 0.8, HUVEC tox TNFa 77.6, NFkB transloc pot 26.1, VCAM1 TNFa inh 62.1* and E-sel TNF inh -12.0.
For COc1ccc(-n2nnnc2S(=O)(=O)CC(=O)N2CCCCC2)cc1 the results were NFkB transloc inh 28.2, HUVEC tox IL1B 5.0, HUVEC tox TNFa -17.5, NFkB transloc pot -28.2, VCAM1 TNFa inh inconclusive and E-sel TNF inh 81.7*.
For COc1ccc(S(=O)(=O)Nc2cccc(S(=O)(=O)N3CCCCCC3)c2)cc1 the results were E-sel TNF inh 71.3*.
Screening CC(=O)c1ccc(-c2ccc(C(=O)NC3CCCCCC3)o2)cc1 returned E-sel TNF inh -23.6.
Screening O=C(Cn1nnc2c(cnn2-c2ccc(F)cc2)c1=O)c1ccccc1F returned NFkB transloc inh -1.2, HUVEC tox IL1B 91.6*, NFkB transloc pot 1.2, VCAM1 TNFa inh -5.5 and E-sel TNF inh 0.3.
`COC(=O)c1sccc1-n1cccc1C(=O)C(=O)N1CC(C)OC(C)C1` (centres undefined) gave NFkB transloc inh -16.4, HUVEC tox IL1B 7.8, HUVEC tox TNFa -5.1, NFkB transloc pot 16.4, VCAM1 TNFa inh 2.8 and E-sel TNF inh -3.5.
For Fc1ccc(NC(=S)Nc2ccccc2OC(F)F)cc1Cl the results were E-sel TNF inh 48.8.
Cc1cc(N2CCOCC2)c2c(N)c(C)cc(C)c2n1 was read as NFkB transloc inh -1.0, HUVEC tox IL1B -20.9, NFkB transloc pot 1.0, VCAM1 TNFa inh 100.0* and E-sel TNF inh -41.7.
Screening CC(C)Cn1c(N2CCN(CC(=O)Nc3ccc(Cl)cc3)CC2)nc2ccccc21 returned E-sel TNF inh -3.7.
